{
  "source": "PubChem BioAssay AID1851",
  "about": "(National Center for Advancing Translational Sciences (NCATS), 2009)",
  "note": "The campaign covered roughly 16,000 compounds. About 2,600 (16%) were called active. Inconclusive results (about 20%) are left out. A selection follows. Values without a mark were called inactive. Calls follow the shape of the dose curve; as a rule, active = well fitted curve in the direction sought with a large enough effect; inconclusive = small, poorly fitted or top-dose-only effect, or effect the other way; inactive = no such curve, though single readings can be large or run the other way. Numbered stars: 1 amine (or outer) side, 2 acyl side, 3 side chain; on linkers, the order of the positions; unused ones are H or OH. Bridge positions count the residues as written; N and C are the ends. Square brackets hold non-standard residues; d marks the D form. Peptide text beside a SMILES is read from it. I, II: the chains in the order shown. Actinocin(9to1) = Cc1c2oc3c(C)ccc(C(=O)[*:1])c3nc-2c(C(=O)[*:2])c(N)c1=O; aThr = C[C@H](O)[C@H](N)C(=O)O; NMeV = CN[C@H](C(=O)O)C(C)C; Sar = CNCC(=O)O",
  "data": [
    {"target": "Cytochrome P450 2D6 (Homo sapiens) (UniProt P10635)", "sequence (P10635 whole entry, looked up)": "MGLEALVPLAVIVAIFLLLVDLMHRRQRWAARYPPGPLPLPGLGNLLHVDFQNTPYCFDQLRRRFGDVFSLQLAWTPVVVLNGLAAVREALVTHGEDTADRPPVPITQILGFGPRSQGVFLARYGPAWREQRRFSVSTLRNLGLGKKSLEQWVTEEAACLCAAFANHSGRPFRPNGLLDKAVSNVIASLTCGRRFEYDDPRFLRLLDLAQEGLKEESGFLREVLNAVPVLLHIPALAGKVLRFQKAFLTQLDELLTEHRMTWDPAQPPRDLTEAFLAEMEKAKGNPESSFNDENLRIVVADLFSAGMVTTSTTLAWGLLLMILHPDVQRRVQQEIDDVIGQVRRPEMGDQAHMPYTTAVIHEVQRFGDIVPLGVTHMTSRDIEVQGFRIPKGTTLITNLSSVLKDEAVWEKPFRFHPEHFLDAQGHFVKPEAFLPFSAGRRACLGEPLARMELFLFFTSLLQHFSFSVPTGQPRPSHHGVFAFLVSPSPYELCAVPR", "assay": "Cytochrome panel assay with activity outcomes; as to activity, negative = inhibition: % is scaled to controls: 0 for no effect and ±100 for the full control effect", "conditions": "recombinant CYP, pro-luciferin dealkylation, luminescence, p450-cyp2d6; series mostly up to 57.1 µM; activity, negative = inhibition: at the top concentration", "values": [
      {"smiles": "COc1ccc(N(C)C(=O)c2ccc3nc(-c4ccccc4)c(-c4ccccc4)nc3c2)cc1", "activity, negative = inhibition": "-20%"},
      {"smiles": "C/C(=N/NC(=O)Cc1cccn1C)c1ccccc1", "activity, negative = inhibition": "1.6%"},
      {"smiles": "COC(=O)[C@@H](NC(=O)Nc1ccc(C(C)=O)cc1)C(C)C", "activity, negative = inhibition": "15.7%"},
      {"smiles": "CC(C)n1c(O)c(/C=C2\\C=Nc3ccccc32)sc1=Nc1ccccc1", "activity, negative = inhibition": "-18%"},
      {"smiles": "c1ccc(CSCCc2ccncc2)cc1", "AC50": "1260 nM (active)"},
      {"smiles": "COc1ccccc1C(c1nnnn1C(C)(C)C)N1CCCc2ccccc21", "note": "(stereo not given)", "activity, negative = inhibition": "3.94%"},
      {"smiles": "CC(C)(N=NC(C)(C)C1=NCCN1)C1=NCCN1", "activity, negative = inhibition": "6.75% [at 11.4 µM]"},
      {"smiles": "CC(C)CN(Cc1c(O)ccc2c3c(c(=O)oc12)CCC3)CC(C)C", "AC50": "224 nM (active)"},
      {"smiles": "COc1ccc(NC(=O)N2CC3(CCN(C(=O)c4ccc(OC)cc4)CC3)C2)cc1", "activity, negative = inhibition": "8.59%"},
      {"smiles": "COc1ccc(C(=O)N/N=C2/C(=O)c3c(C)cc(C)cc3CC2(C)C)cc1", "activity, negative = inhibition": "-4.67% [at 11.4 µM]"},
      {"smiles": "COC(=O)C1(CC(C)C)C=C2C(=C(c3ccccc3)C(=O)C2C)CN1", "note": "(stereo not given)", "activity, negative = inhibition": "-13.8%"},
      {"smiles": "COC(=O)[C@H]1C[C@@H]1[C@H](NC(=O)OCc1ccccc1)c1ccccc1", "activity, negative = inhibition": "-9.48%"},
      {"smiles": "O=C(CNC1CCCCCC1)Nc1ccccc1N1CCCCC1", "AC50": "1410 nM (active)"},
      {"smiles": "CC(C)=CCC/C(C)=C/CO/N=C1/C[C@@H](O)[C@@H](O)[C@@H]2[C@@H]3C(=O)N(C[C@@H]4CCCO4)C(=O)[C@H]3CC[C@H]12", "activity, negative = inhibition": "-9.15% [at 11.4 µM]"},
      {"smiles": "N#Cc1ccccc1/C=N/Nc1nc(-c2ccccc2)c2cc(Cl)ccc2n1", "AC50": "178 nM (active)"},
      {"smiles": "COC(=O)N1CCC2(CCN(C(=O)Nc3ccccc3)CC2)CC1", "activity, negative = inhibition": "-11.2%"},
      {"smiles": "COC(=O)c1nc(NC(=O)c2ccccc2)n[nH]1", "activity, negative = inhibition": "-23.8%"},
      {"smiles": "CC(=O)Nc1ccc2c(c1)/C(=C/c1ccc([N+](C)(C)C)cc1)c1ccccc1-2", "activity, negative = inhibition": "-4.76% [at 11.4 µM]"},
      {"smiles": "O=c1nc(N2CCOCC2)ccn1-c1nc(-c2ccccc2)oc1-c1ccccc1", "activity, negative = inhibition": "-8.85%"},
      {"smiles": "C/C(=N/NC(=O)c1ccc(C)s1)c1cccc(NC(=O)COc2ccc(Cl)cc2C)c1", "activity, negative = inhibition": "-16.1%"},
      {"smiles": "COC(=O)CCC(=O)Nc1cccc2ccccc12", "activity, negative = inhibition": "3.01%"},
      {"smiles": "CC(=O)Nc1ccc(C2=NN(CC#N)C(=O)SC2)cc1", "activity, negative = inhibition": "-16.9%"},
      {"smiles": "CCn1c(=O)cc(SCC(=O)N2CCN(C(=O)c3ccco3)CC2)c2ccccc21", "activity, negative = inhibition": "-1.47%"},
      {"smiles": "CC(C)C(=O)Nc1cc2c(cc1C(=O)c1ccccc1)OCCO2", "activity, negative = inhibition": "-1.98%"},
      {"smiles": "Cn1cccc1C(=O)N1CCC2(CC1)CCN(c1cccc(-c3ccccc3)c1)CC2", "activity, negative = inhibition": "-1.91%"},
      {"smiles": "N#Cc1cccc(-c2nc3cnc(N4CCOCC4)nc3n(C3CC3)c2=O)c1", "activity, negative = inhibition": "3.06%"},
      {"smiles": "CCCCN(C)CCCNC(=O)CS(=O)Cc1nc(-c2ccc(OC)c(OC)c2)oc1C", "note": "(stereo not given)", "AC50": "11200 nM (active)"},
      {"smiles": "Cc1ccccc1-c1nccc(NCc2cccnc2)n1", "AC50": "20000 nM (active)"},
      {"smiles": "N[C@H](Cn1ccc(=O)n(Cc2ccccc2C(=O)O)c1=O)C(=O)O", "activity, negative = inhibition": "1.32%"},
      {"smiles": "CCC/C=C(\\CCC)C(NC(=O)c1cccs1)c1ccc(C(=O)OC)cc1", "note": "(stereo not given)", "activity, negative = inhibition": "-6%"},
      {"smiles": "CN(C)CCn1c(=O)n(Cc2ccco2)c(=O)c2c3c(sc21)CCCCC3", "AC50": "1580 nM (active)"},
      {"smiles": "COc1ccc2c(c1)N(C[C@@H](C)CN(C)C)c1ccccc1S2", "AC50": "63.1 nM (active)"},
      {"smiles": "CNc1ncncc1-c1ccccc1OC", "activity, negative = inhibition": "-8.63%"},
      {"smiles": "O=C(Nc1ccccc1)/C(=C\\c1ccncc1)NC(=O)c1ccccc1", "activity, negative = inhibition": "-8.98%"},
      {"smiles": "CCCCN(C(=O)Nc1ccc(OCC)cc1)C1CCN(C(C)=O)CC1", "activity, negative = inhibition": "17.3%"},
      {"smiles": "CC(C)CC(=O)N1CCC(O)(CS(=O)(=O)Cc2ccc(Cl)cc2)CC1", "activity, negative = inhibition": "-0.0163%"},
      {"smiles": "FC(F)(F)c1cc(-c2ccco2)nc(NCCc2ccccc2)n1", "AC50": "5010 nM (active)"},
      {"smiles": "COc1ccccc1CN1CC[C@@]2(CCCN(C(=O)c3cccn3C)C2)C1", "AC50": "316 nM (active)"},
      {"smiles": "O=c1cc(CO)oc(CN2CCCC2)c1O", "activity, negative = inhibition": "-7.9%"},
      {"smiles": "c1ccc(CNc2ccnc(-c3cccnc3)n2)cc1", "AC50": "1260 nM (active)"},
      {"smiles": "COc1cccc(Nc2ncc3nc(-c4cn(C)c5ccccc45)c(=O)n(CCC#N)c3n2)c1", "activity, negative = inhibition": "-4.27%"},
      {"smiles": "CC(=C\\C(=O)O)/C(=C/c1ccccc1)C(=O)O", "activity, negative = inhibition": "-7.05%"},
      {"smiles": "CCn1c(-c2ccc(N(C)C)cc2)nc2ccccc21", "activity, negative = inhibition": "-108%"},
      {"smiles": "Cc1c2oc3c(C)ccc(C(=O)N[C@@H]4C(=O)N[C@@H](C(C)C)C(=O)N5CCC[C@@H]5C(=O)N(C)CC(=O)N(C)[C@@H](C(C)C)C(=O)O[C@H]4C)c3nc-2c(C(=O)N[C@@H]2C(=O)N[C@@H](C(C)C)C(=O)N3CCC[C@@H]3C(=O)N(C)CC(=O)N(C)[C@@H](C(C)C)C(=O)O[C@H]2C)c(N)c1=O", "note": "(I: [aThr]V[dP][Sar][NMeV] / II: [aThr]V[dP][Sar][NMeV]; ester I:1-I:C, II:1-II:C; linker I:N-II:N via Actinocin(9to1))", "activity, negative = inhibition": "2.32%"},
      {"smiles": "Cc1cc(C)cc(-n2nnnc2-c2cn(C)nc2C(F)(F)F)c1", "activity, negative = inhibition": "-20.2%"},
      {"smiles": "COc1ccccc1NC(=O)Nc1nc(-c2cccnc2)nc2ccccc12", "activity, negative = inhibition": "-2.94%"},
      {"smiles": "COc1ccc(-c2nc3cnc(Nc4cccc(OC)c4)nc3n(CCC#N)c2=O)cc1", "activity, negative = inhibition": "0.405%"},
      {"smiles": "CC(C)=CCC/C(C)=C/CO/N=C1/C[C@@H](O)[C@@H](O)[C@@H]2[C@@H]3C(=O)N(Cc4ccccc4)C(=O)[C@H]3CC[C@H]12", "activity, negative = inhibition": "-8.8% [at 11.4 µM]"},
      {"smiles": "Cc1ccccc1NC(=O)CSc1nc(N2CCCCC2)nc(N2CCCCC2)n1", "activity, negative = inhibition": "14.4%"},
      {"smiles": "c1cn(-c2ccnc(-c3ccc4c(c3)OCO4)n2)cn1", "AC50": "3160 nM (active)"},
      {"smiles": "CC(C)c1nnc(NC(=O)c2sc3ccccc3c2Cl)s1", "activity, negative = inhibition": "-12%"},
      {"smiles": "CC(C)c1cc(C(F)(F)F)nc(NNc2nc(C(C)C)cc(C(F)(F)F)n2)n1", "AC50": "126 nM (active)"},
      {"smiles": "CCn1c(C)c(C)c2cc(C(=O)Nc3cccc(Cl)c3)ccc21", "activity, negative = inhibition": "-26.9%"},
      {"smiles": "COCCNC(=O)CSc1nc2cc(OC)c(OC)cc2c(=O)n1Cc1ccco1", "activity, negative = inhibition": "-20.3%"},
      {"smiles": "O=S(=O)(O)CCCc1cccc2ccccc12", "activity, negative = inhibition": "7.84% [at 11.4 µM]"}
    ]}
  ]
}
